Here are results for 23 compounds from PubChem BioAssay (NCATS).

Assay [1] is described as follows: Primary qHTS for inhibitors of nuclear receptor binding SET domain protein 2 (NSD2) in an RCH-ACV wild type WT cells (2C) (AID 1645877). For activity change, negative = cell killing: % is set by controls: 0 for no effect and ±100 for the full control effect. Note: nearly all actives have a fitted effect of over 70% in size. Note: potency is the fitted concentration of half-maximal effect. Background: Quantitative high-throughput screening tests each substance at several concentrations.
The target in assay [2] is Glutathione peroxidase 1 (Homo sapiens) (UniProt P07203). Description: Primary qHTS Assay for Inhibitors of Recombinant Selenoprotein Glutathione Peroxidase 1 (GPX1) (AID 1845191). For activity, negative = inhibition: % is set by controls: 0 for no effect and ±100 for the full control effect. Note: nearly all actives have a fitted effect of over 65% in size. In outline: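 GPX1 10 nM, GR 100 nM, GSH 1 mM, NADPH 0.5 mM, CHP 0.5 mM (final). 30-min cpd preincubation, RT. Ex340/Em450 read t=0, t=15 min.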
Assay [3] concerns the target Phospholipid hydroperoxide glutathione peroxidase GPX4 (Homo sapiens) (UniProt P36969). Description: Primary qHTS Assay for Inhibitors of Recombinant Selenoprotein Glutathione Peroxidase 4 (GPX4) (AID 1845192). For activity change, negative = inhibition: series mostly up to about 50 µM; % is set by controls: 0 for no effect and ±100 for the full control effect. Note: nearly all actives have a fitted effect of over 65% in size. In outline:
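qHTS, GR-coupled: GPX4 200 nM + cpd 30 min RT → GSH 1 mM, NADPH 0.5 mM, GR 100 nM → CHP 0.5 mM start; fluor 340/450 at t0 and t15 min; no-enzyme wells as control.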

For assay [4], the target named is Luciferin 4-monooxygenase (Photinus pyralis) (UniProt P08659). Nature of the assay: Primary firefly luciferase (FLuc) qHTS assay for identification of artifact compounds. (AID 1845220).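 For activity change, negative = inhibition: series mostly up to about 54 µM; plate controls were DMSO vehicle for no effect and no enzyme for full effect.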 Note: nearly all actives have a fitted effect of over 60% in size. The essentials: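 qHTS, 15 min compound preincubation with substrate (10 uM luciferin, 10 uM ATP) at RT, then 10 nM FLuc; 5 min; luminescence; % inhibition vs no-enzyme/DMSO controls, 4-parameter Hill fit.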

Assay [5] relates to Nanoluciferase (engineered Oplophorus gracilirostris luciferase). Description: Primary Nanoluciferase (NLuc) qHTS assay for identification of artifact compounds. (AID 1845222). Note: series mostly up to about 54 µM. The essentials:
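Luminescence read-out of secreted NLuc in S16 cell conditioned medium (1:55); compounds tested with 15 min RT preincubation, then Nano-Glo substrate 1:100, 5 min. % inhibition vs no-enzyme and DMSO controls, 4-parameter Hill fit.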

A short description of assay [6]: Primary redox qHTS assay for identification of artifact compounds. (AID 1845223).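 Note: 0% = DMSO and 100% = reference compound.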 In outline:
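Redox-cycling detection via DTT (250 uM final) oxidation coupled to Amplex Red (25 uM)/HRP (250 mU/mL) in HBSS. 15 min preincubation plus 30 min after DTT, room temperature. Ex/Em 525/598 nm; 4-parameter Hill fit against DMSO and 10 uM DA3003.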

A short description of assay [7]: Primary fluorescence-based thiol-reactive (MSTI) qHTS assay for identification of artifact compounds. (AID 1845221).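 For activity change, negative = thiol reactive: series mostly up to about 54 µM; thiol-reactive compounds lower the probe fluorescence signal.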 Note: nearly all actives have a fitted effect of over 65% in size. Note: potency is the fitted concentration of half-maximal effect. The essentials: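 A multi-concentration qHTS design tested compounds against 4 uM MSTI, pH 7.4 phosphate-buffered saline. Plates were protected from light for 1 h at room temperature before imaging fluorescence.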

Several values for one entry are separate records, joined by “and”; a condition that tells them apart may be missing. Equal entries are not always repeated. A number with no mark means an inactive call. Inconclusive results are not listed. Activity calls are given as the source filed them. Calls come from the whole dose curve; as a rule, active = well fitted curve in the direction sought with a large enough effect; inconclusive = small, poorly fitted or top-dose-only effect, or another doubt; inactive = no such curve, though single readings can be large; an effect the other way counts as inactive or inconclusive. Where a SMILES comes first, the peptide text is derived from it. [ ]: non-standard residue; d: D form. ξ: configuration not given here. ξPhe(βξ-Me) = CC(c1ccccc1)C(N)C(=O)O; GABA = NCCCC(=O)O

Glutathione peroxidase 1 (Homo sapiens), sequence (P07203 whole entry, looked up): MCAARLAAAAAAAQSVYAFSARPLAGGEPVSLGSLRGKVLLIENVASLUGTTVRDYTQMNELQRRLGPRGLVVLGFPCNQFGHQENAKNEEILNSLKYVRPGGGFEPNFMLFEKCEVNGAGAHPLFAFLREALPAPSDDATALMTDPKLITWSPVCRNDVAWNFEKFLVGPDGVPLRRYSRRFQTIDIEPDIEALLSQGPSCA
Phospholipid hydroperoxide glutathione peroxidase GPX4 (Homo sapiens), sequence (P36969 whole entry, looked up): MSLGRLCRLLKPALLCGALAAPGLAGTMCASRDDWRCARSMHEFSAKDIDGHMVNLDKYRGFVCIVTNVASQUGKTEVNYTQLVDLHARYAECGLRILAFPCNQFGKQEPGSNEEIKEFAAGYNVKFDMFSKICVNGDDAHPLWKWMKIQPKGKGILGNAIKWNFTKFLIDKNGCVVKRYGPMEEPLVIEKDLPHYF

For `CCn1cc(NC(=S)Nc2cc(Cl)ccc2OC)c(C(N)=O)n1`, the Potency result in assay [1], in assay [2], in assay [3], in assay [4], in assay [5] and in assay [6] was “inactive” in each case.
`C[C@@H]1O[C@@H](O[C@@H]2[C@@H](O)[C@@H](O[C@]3(CO)O[C@H](CO)[C@@H](O)[C@@H]3OC(=O)/C=C/c3ccc(O)cc3)O[C@H](CO)[C@H]2OC(=O)/C=C/c2ccc(O)cc2)[C@H](O)[C@H](O)[C@H]1O[C@@H]1O[C@@H](C)[C@H](O[C@@H]2OC[C@](O)(CO)[C@H]2O)[C@@H](O)[C@H]1O`: in assay [1], the activity change, negative = cell killing is 1.71% [at 9.23 µM]. The Potency result in assay [2] was “inactive”. Also, in assay [4], the activity change, negative = inhibition was -0.433% [at 11.6 µM]. In assay [7], the activity change, negative = thiol reactive is 79.7% [at 11.5 µM]. In addition, the activity, negative = inhibition in assay [5] is 0% [at 11.6 µM]. The redox activity (% of DA3003) in assay [6] is 17.5% [at 11.5 µM].
For the compound `Cc1ccccc1NC(=O)Nc1ccc(CC(=O)N(C)[C@@H](CC(C)C)C(=O)NCC[C@H](NC(=O)[C@@H]2CCCN2S(=O)(=O)c2cc(Cl)cc(Cl)c2)C(=O)O)cc1`, the Potency result in assay [1], in assay [2], in assay [3], in assay [7], in assay [5] and in assay [6] was “inactive” each time.
Regarding `CO[C@@H](C)Cn1c(=O)n(C)c2cnc3ccc(-c4cncc(C(C)(C)O)c4)cc3c21`, the Potency in assay [1] is 166 nM (active). For the same compound, the Potency result in assay [2], in assay [4], in assay [7], in assay [5] and in assay [6] was “inactive” throughout.
For the compound `C#CC[C@H](c1nc2cc(Cl)ccc2c(=O)n1Nc1ccccc1)N(CCCN)C(=O)c1cccc(Cl)c1F`, the Potency in assay [1] was 332 nM (active). The Potency entry in assay [2], in assay [4], in assay [7], in assay [5] and in assay [6] was “inactive” in each case.
Regarding `O=C(CSc1nc2c(c(=O)n1-c1ccccc1)SCC2)Nc1ccc(-c2ccccc2)cn1`, the Potency in assay [1] is 32.5 nM (active). Moreover, the Potency entry in assay [2], in assay [3], in assay [7], in assay [5] and in assay [6] was “inactive” throughout.
On to `CC(C)(O)c1ccc2c(c1)C(O)C[C@H]1[C@](C)(C(=O)O)CCC[C@]21C` (stereo not given in full), for which the Potency result in assay [1], in assay [2], in assay [3], in assay [5] and in assay [6] was “inactive” in each case.
With `COC(=O)C1=COC(O[C@@H]2O[C@H](CO)[C@@H](O)[C@H](O)[C@H]2O)[C@H]2[C@@H]1[C@H](OC(=O)CCc1ccc(O)cc1)C[C@]2(C)O` (stereo not given in full), the Potency entry in assay [1], in assay [2], in assay [3], in assay [4], in assay [5] and in assay [6] was “inactive” in each case.
As to `COc1c2c(c(C)c3c1C(=O)OC3)O[C@@]1(C)CCC3(C(C)(C)O)OC(=O)CC[C@]3(C)[C@H]1C2` (stereo not given in full), the Potency result in assay [1], in assay [2], in assay [3], in assay [7], in assay [5] and in assay [6] was “inactive” in each case.
On to `COc1cc(/C=C/C(=O)O[C@H]2[C@H](O)[C@@H](CO)O[C@@]2(CO)O[C@H]2O[C@H](CO)[C@@H](O)[C@H](O)[C@H]2O)ccc1O`, for which the Potency entry in assay [1], in assay [2], in assay [3], in assay [4], in assay [5] and in assay [6] was “inactive” throughout.
Take `COc1ccc(/C=C/C(=O)O[C@@H]2[C@@H](O)[C@@H](O)[C@H](O[C@@H]3C=C(CO)[C@H]4[C@H](O[C@@H]5O[C@H](CO)[C@@H](O)[C@H](O)[C@H]5O)OC=C[C@H]43)O[C@H]2C)cc1O`: the Potency entry in assay [1], in assay [2], in assay [4] and in assay [5] was “inactive” in each case. The Potency in assay [7] is 3980 nM (active).
As for `CC1NC(=O)CCCNC(=O)C(Cc2c[nH]c3ccccc23)NC(=O)C(C)NC(=O)C(C(C)C)NC(=O)C(C(C)c2ccccc2)NC(=O)C(C(C)C)NC1=O` (stereo not drawn) (cyclo([GABA]AV[ξPhe(βξ-Me)]VAW); configuration not given here), the Potency result in assay [1], in assay [2], in assay [4], in assay [7], in assay [5] and in assay [6] was “inactive” in each case.
Take `Cc1cc(C(=O)Nc2cccc(C(=O)Nc3cccc(C(F)(F)F)c3)c2)on1`: the Potency entry in assay [1], in assay [2], in assay [3], in assay [4] and in assay [6] was “inactive” throughout.
For the compound `CC1(C)CC2C=C(C(=O)O)C3COC(=O)C(O)(CO)C23C1` (stereo not given), the Potency entry in assay [1], in assay [2], in assay [3], in assay [4] and in assay [6] was “inactive” throughout.
As to `COc1cc(-c2ncn(/C=C\C(=O)OC(C)C)n2)cc(C(F)(F)F)c1`, the Potency in assay [1] is 129 nM (active). Moreover, the Potency entry in assay [2], in assay [3], in assay [7] and in assay [5] was “inactive” in each case.
`CCN1CCN(Cc2ccc(NC(=O)c3ccc(C)c(/C=C/c4cnc5[nH]ccc5c4OC)c3)cc2C(F)(F)F)CC1`: the Potency in assay [1] is 230 nM (active) and 1.18 µM (active). For the same compound, the Potency entry in assay [2], in assay [3], in assay [7], in assay [5] and in assay [6] was “inactive” each time.
In the case of `C[C@H](CCC(=O)O)[C@H]1CC[C@H]2[C@@H]3C[C@H](O)[C@@H]4C[C@H](O)CC[C@]4(C)[C@H]3CC[C@]12C`, the Potency result in assay [1], in assay [2], in assay [4], in assay [7] and in assay [5] was “inactive” each time.
As for `C#CCN(Cc1cc2c(=O)[nH]c(C)nc2cc1Br)c1ccc(C(=O)NCc2cccnc2)cc1`, the Potency in assay [1] is 2.3 nM (active). Besides, the Potency entry in assay [2], in assay [3], in assay [7], in assay [5] and in assay [6] was “inactive” each time.
As to `c1ccc(-c2csc(N3CCOCC3)n2)cc1`, the Potency entry in assay [1], in assay [2], in assay [3], in assay [5] and in assay [6] was “inactive” in each case.
With `OC[C@H]1O[C@@H](OCCc2ccccc2)[C@H](O[C@@H]2OC[C@](O)(CO)[C@H]2O)[C@@H](O)[C@@H]1O`, the Potency result in assay [1], in assay [2], in assay [3], in assay [4], in assay [5] and in assay [6] was “inactive” in each case.
Take `CC(O)/C=C/C1(O)C2(C)COC1(C)CC(O)C2` (stereo not given): the Potency result in assay [1], in assay [2], in assay [3], in assay [4] and in assay [6] was “inactive” throughout.
Turning to `CC1=CC(=O)CC(C)(C)[C@@]1(O)CC[C@@H](C)O[C@@H]1O[C@H](CO)[C@@H](O)[C@H](O)[C@H]1O`, the Potency entry in assay [1], in assay [2], in assay [3], in assay [4], in assay [5] and in assay [6] was “inactive” throughout.
`COc1ccc(C(=O)n2c(C)c(Cc3cccc(O[C@@H](C)C(=O)O)c3)c3cc(OC(F)(F)F)ccc32)cc1`: the Potency result in assay [1], in assay [2], in assay [4], in assay [7], in assay [5] and in assay [6] was “inactive” each time.
